Assay outcomes from PubChem.
Most compounds without a hit are left out; they make up all but 3.5% or so of the library.
HSP90 refold inh: inhibitors of HSP90 luciferase refolding in rabbit reticulocyte lysate; 0.91% of 290,000 active; luciferase refolding luminescence, 3 h; inhibition, % at 5.6 µM;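 active = inhibition above the screen-wide mean plus 3 SD, computed separately per campaign, cut at about 16% in these data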;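 note: 0% = DMSO wells and 100% = 60 µM geldanamycin wells; inhibitors lower the luminescence because luciferase stays unfolded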
TROY NFkB inh: inhibitors of TROY-dependent NF-kB signaling. inhibition, % at 10 µM. Q293 LMP1-TROYcd NF-kB luciferase reporter, 4 h. 0.98% of 360,000 active;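 active = compounds whose plate-normalised and pattern-corrected inhibition of the luciferase reporter signal at the single screening dose is 50% or more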
TRAIL sens C8: sensitizes caspase-8 expressing cells to TRAIL; NB7+C8 cells + TRAIL, ATPlite viability luminescence; inhibition (viability loss, TRAIL sensitization), % at 10 µM; 1% of 360,000 active; AID 624354;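 active = compounds causing at least 50% loss of cell viability in the single-dose screen, relative to plate controls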
PPC-1+TRAIL kill: PPC-1 cancer cell killing with TRAIL present | cell killing (% activity), % at 4 µM or 5 µM | PPC-1 cells + TRAIL, ATPLite viability luminescence | 0.41% of 220,000 active;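 active = cell killing above 50% in the first pass at 4 µM, then a duplicate retest at 5 µM averaging 50% or more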;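 note: plate controls were cells with TRAIL plus DMSO for no effect and medium-only wells lacking cells for full effect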
Platelet DG rel: platelet dense granule release activity; human platelet-rich plasma, SFLLRN dense granule ATP release, luminescence; inhibition, %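 (compounds screened at 7.5 µM in platelet-rich plasma)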; 0.22% of 300,000 active;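 active = mean replicate score, as percent of positive control, at or above 50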
TWEAK Fn14 block: inhibitors of TWEAK-Fn14 interaction signaling; TWEAK-stimulated Fn14 reporter cells, luciferase luminescence, 8 h; inhibition, % at 10 µM; 2% of 360,000 active; in the data active = inhibition above about 50%
Starred values were filed as active, the others as inactive; . = no result given.

SMILES | HSP90 refold inh | TROY NFkB inh | TRAIL sens C8 | PPC-1+TRAIL kill | Platelet DG rel | TWEAK Fn14 block
COc1ccc(/C=N/NS(=O)(=O)c2ccc(C)cc2)cc1OC(=O)c1ccccc1 | -0.3 | 1.6 | -11.0 | -2.9 | . | 13.6
CC(C)(C)OC(=O)CC1(C#N)c2ccccc2C(Br)=CN1C(=O)c1ccccc1 (stereo not drawn) | . | -17.1 | 7.2 | . | -0.1 | -0.1
COc1ccc(C(=O)NCCN2CCOCC2)c(OC)c1 | -0.2 | 19.7 | 7.7 | 9.9 | 0.7 | 7.6
C[C@@H]1CN([C@@H](C)CO)C(=O)c2cc(NC(=O)Nc3ccccc3)ccc2O[C@H]1CN(C)C(=O)Nc1cccc2ccccc12 | . | 51.7* | -5.2 | . | . | 48.1
N#Cc1c(NC(=O)CSc2ncn[nH]2)sc2c1CCCC2 | 4.2 | 38.8 | 8.4 | 1.7 | 8.0 | 80.5*
COc1cccc(OCCNC(=O)c2cccc(OC)c2)c1 | -1.8 | 19.8 | -4.0 | 0.4 | 53.4* | -5.0
COc1cc2cc(CCO)oc(=O)c2cc1OC | . | -2.7 | -12.8 | . | . | -0.6
COc1ccccc1NC(=O)Nc1ccc2c(c1)CCC2 | -5.1 | -74.9 | 25.4 | . | 14.3 | -28.0
COc1cccc(/C=C2/SC(=O)N(C)C2=O)c1OCc1ccc(C(=O)O)cc1 | -2.3 | 8.0 | -1.3 | 18.8 | -1.9 | -13.2
CCN(CC)C(=O)[C@H]1C[C@H](CC(=O)NCC23CC4CC(CC(C4)C2)C3)C(=O)N2CCc3c([nH]c4ccc(Cl)cc34)[C@]12C | . | 45.1 | 20.6 | . | . | 54.1*
CC1(C)c2[nH]c3ccccc3c2C[C@@H]2C(=O)N(Cc3ccccc3Cl)C(=O)N21 | . | 30.1 | 16.1 | . | 0.6 | 50.8*
C[C@]12CCC(O)CC1=CCC1C2CC[C@]2(C)/C(=N\NC(N)=S)CCC12 (stereo partly drawn) | -1.0 | 15.4 | -3.3 | . | -10.0 | 93.8*
CC(C)NC(=O)CN1CCC(c2ccccc2)C(O)C1 (stereo not drawn) | -3.6 | 9.3 | -1.5 | 2.4 | -10.7 | -0.8
Cc1ccc(Cn2ncc3c(N4CCN(c5ccc(C)cc5)CC4)ncnc32)cc1 | 0.7 | 31.4 | 41.4 | 14.8 | -1.2 | 60.7*
CC(=O)N(C(C)=O)c1ncn(C)c1S(=O)(=O)Nc1ccccc1 | . | -1.6 | -22.4 | . | . | 16.1
COc1ccc(OC)c(NC(=O)C2(C)CCN2CCc2ccccc2)c1 (stereo not drawn) | . | 2.8 | 14.5 | . | . | -6.4
CCCN(CCC)Cc1cc(=O)oc2cc(C)cc(C)c12 | . | -4.5 | 9.0 | . | . | 17.8
COc1ccc(C(=O)c2coc3c2C(=O)C(=O)c2ccccc2-3)cc1 | 7.4 | 0.1 | 8.5 | 4.6 | -7.1 | -69.1
CCOC(=O)C1(CCOc2ccccc2)CCN(Cc2cccc(OCCO)c2)CC1 | -1.6 | 51.2* | -5.0 | . | 4.5 | -1.2
Cn1c(CNC(=O)CCNC(=O)c2cccc(F)c2)cc(=O)n(C)c1=O | 0.8 | 5.1 | -7.5 | . | 25.5 | 2.2
Cc1[nH]nc2nc(SCC(=O)NCCC3=CCCCC3)n(-c3ccc(Br)cc3)c(=N)c12 | 3.8 | 18.3 | 79.6* | . | -4.9 | -7.5
Cc1cc([N+](=O)[O-])ccc1NC(=O)CSc1nnc(C)n1C | -3.3 | -22.5 | -8.6 | . | -2.5 | 58.0*
Cc1cccn2c(=O)nc(SCC(=O)N3CCC(Cc4ccccc4)CC3)nc12 | . | -11.1 | 2.5 | . | -4.2 | -16.4
Cc1coc2c(C)c3oc(=O)c(CCC(=O)N[C@@H](C)C(=O)N[C@@H](Cc4ccccc4)C(=O)O)c(C)c3cc12 | -0.8 | 4.6 | -6.3 | . | -3.3 | -1.9
CN(C)c1ccc(C(=O)N/N=C/c2ccccn2)cc1 | 3.5 | -32.1 | 32.7 | . | -5.9 | 7.5
CCc1nc2c(OCc3ccc(Cl)cc3)cccn2c1N(C)C(=O)c1ccncc1 | . | 3.2 | -8.6 | . | . | 9.0
COc1ccc2cc(/C=N/NC(=O)c3ccc(CN(c4cccc(Cl)c4Cl)S(C)(=O)=O)cc3)c(Cl)nc2c1 | -2.5 | -16.1 | 10.5 | 50.6* | -6.4 | 17.2
CN(C)CCCN(C(=O)c1ccc(C(=O)c2ccccc2)cc1)c1nc2ccc(F)cc2s1 | 1.8 | -89.4 | 48.6* | . | -12.9 | -14.5
O=C(c1cc(C2CC2)nc2ccc(Br)cc12)N1N=C(C(F)F)CC1(O)C(F)F (stereo not drawn) | -2.5 | 54.4* | 29.0 | -1.0 | 7.4 | 19.7
N#Cc1ccccc1NC(=O)COC(=O)/C=C/c1cn(-c2ccccc2)nc1-c1ccc(Cl)cc1 | 0.0 | -16.6 | 61.0* | 16.0 | . | 12.5
